# Bioassay records deposited in PubChem BioAssay by Sanford-Burnham Center for Chemical Genomics.
# TWEAK-Fn14 inh: inhibitors of TWEAK-Fn14 interaction signaling | TWEAK-stimulated Fn14 reporter cells, luciferase luminescence, 8 h | inhibition, % at 10 µM | hit rate 2% among 360,000; in the data active = inhibition above about 50%
# KKLEB cytotox: counter-screen for CF NF-kB inhibitors: cytotoxicity; KKLEB CF airway cells viability, ATPlite luminescence, overnight; hits give low values; cells stimulated with P. aeruginosa culture filtrate; activity change (cytotoxicity), % at 5 µM; hit rate 0.36% among 360,000; AID 602141;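 active = corrected activity change at or below -50% at 5 µM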
# Peg3 prom inh: reduces Peg3 promoter-driven luciferase expression in HeLa | HeLa PEG-Prom luciferase reporter, luminescence, overnight | inhibition, % at 20 µM | hit rate 1.7% among 360,000 | AID 588405;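 active = inhibition of at least 50% at 20 µM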
# HIF-2a block: HIF-2a inhibition. 786-0 RCC cells HIF-2a reporter, luciferase luminescence, overnight. inhibition, % at 18.8 µM. hit rate 0.72% among 360,000. AID 624352;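 active = inhibition of the luminescence signal of 40% or more relative to plate controls, in a single-dose primary screen at 18.75 µM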
# CF NFkB block: inhibitors of cystic fibrosis induced NF-kB. AID 588850. hit rate 0.86% among 360,000. KKLEB NF-kB-GFP reporter, PAF-induced, GFP fluorescence overnight. inhibition, % at 5 µM;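 active = at least 50% inhibition at 5 µM, scaled per plate between neutral and stimulator controls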;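 note: PAF is a Pseudomonas aeruginosa culture filtrate used as stimulus; plate controls were PAF-stimulated DMSO wells for no effect and unstimulated DMSO wells for full effect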
# TROY signal inh: blocks TROY-dependent signaling in reporter cells; Q293 LMP1-TROYcd NF-kB luciferase reporter, 4 h; inhibition, % at 10 µM; hit rate 0.98% among 360,000; AID 1347056;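 active = compounds whose plate-normalised and pattern-corrected inhibition of the luciferase reporter signal at the single screening dose is 50% or more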
# CF NFkB inh conf: confirmation of cystic fibrosis induced NF-kB inhibitors | inhibition, % at 5 µM | shares compounds with CF NFkB block | hit rate 64% among 1,300 | KKLEB CF airway cells, PAF-induced NF-kB-GFP fluorescence, overnight; in the data active = inhibition above about 40%;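 note: stimulus PAF is a Pseudomonas aeruginosa filtrate and not platelet activating factor; plate controls were DMSO wells with stimulus for no effect and unstimulated DMSO wells for full effect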
# Mdm2-MdmX confirm: Mdm2/MdmX (human) interaction inhibition, confirmed. shares compounds with HIF-2a block. SaOS-2 split-luciferase Mdm2/MdmX complementation, luminescence. inhibition, % at 8 µM. hit rate 99% among 740;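 active = mean inhibition of the luminescence signal across two replicates at or above 26 percent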
# HIF-2a inh conf: HIF-2a inhibition, single concentration confirmation | shares compounds with HIF-2a block | 786-0 RCC cells, HIF-2a luciferase reporter luminescence, overnight | inhibition, % at 18.8 µM | hit rate 56% among 1,800 | AID 651580;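 active = mean inhibition across four replicates of at least 40 percent at the single tested concentration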
# HIF-1a counter: counter-screen for HIF-2a inhibitors: HIF-1a inhibition in MiaPaCa-2 cells | AID 651589 | MiaPaCa-2 HIF-1a luciferase reporter, desferoxamine, overnight | inhibition, % at 18.8 µM | hit rate 72% among 1,800 | shares compounds with HIF-2a block;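 active = mean inhibition of the reporter signal across four replicates at the single tested dose of 50% or more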
# Active calls of the source: *; nt = not tested or not shown. Sampled rows, rich in hits. Any-hit rate of the full collection: about 4%.
SMILES,TWEAK-Fn14 inh,KKLEB cytotox,Peg3 prom inh,HIF-2a block,CF NFkB block,TROY signal inh,CF NFkB inh conf,HIF-2a inh conf,HIF-1a counter,others
N#C/C(=C\c1cccc(NC(=O)c2ccccc2Cl)c1)C(=O)NCCc1ccccc1,38,-31,12,80*,82*,14,9,45*,93*,
CCC(C(=O)Nc1ccccc1C(=O)N1CCCC1)N1C(=O)c2ccccc2C1=O (stereo not given),-6,-12,8,17,12,-7,nt,nt,nt,
CCCCCCN1CCN(C2CN(Cc3cn(Cc4ccc(Cl)cc4)nn3)S(=O)(=O)C2)CC1 (stereo not given),21,nt,nt,-21,nt,7,nt,nt,nt,
Cn1c(Oc2ccc(Cl)cc2)c(C=O)c2ccccc21,64*,-16,37,31,51*,29,70*,nt,nt,
O=C(O)CN1C(=O)/C(=C\c2ccccc2OCc2ccccc2)SC1=S,-5,-1,2,2,4,3,nt,nt,nt,
O=C(Nc1ccccc1N1CCN(C(=O)c2ccccc2)CC1)c1ccc([N+](=O)[O-])o1,-27,-3,42,-8,-25,-11,nt,nt,nt,
CC(C)c1cc(Cn2c3ccccc3c(=O)n2C(C)Cn2cc(CCCC#N)nn2)on1 (stereo not given),nt,nt,nt,9,nt,nt,nt,nt,nt,
N#CC(C#N)=C1C=CC=CN1/C(=C\c1ccco1)C(=O)c1ccccc1,76*,-35,99*,91*,96*,69*,68*,98*,105*,
O=C(C[n+]1cccc(Br)c1)c1ccc(-c2ccccc2)cc1,-22,-18,-55,-39,0,-43,nt,nt,nt,
Cc1cccc(CS(=O)(=O)c2ncc(Cl)c(C(=O)NCc3ccccc3)n2)c1,97*,-26,97*,69*,86*,63*,82*,69*,62*,
C=C1C(=O)OC2CC1C(OC(C)=O)CC(C)=CCCC(C)=CCCC2(C)O (stereo not given),71*,-44,99*,92*,94*,38,32,92*,104*,
FC(F)(F)c1nnc2c(Sc3ccc(Cl)cc3)nc3ccccc3n12,61*,-17,67*,41*,104*,-52,101*,10,46,
O=C(COC(=O)c1ccccc1C(=O)c1ccc(Cl)c([N+](=O)[O-])c1)NC1CCCCCC1,98*,-27,104*,93*,86*,78*,106*,-1,106*,Mdm2-MdmX confirm=103*
C=C1C(=O)OC2CC1C(O)CC(C)=CCCC(C)=CC(O)CC2C (stereo not given),92*,-40,98*,94*,81*,37,97*,98*,107*,
CCCCOc1ccc(-c2nc(-c3cccnc3)no2)cc1,24,2,-242,-228,5,-14,nt,nt,nt,
COc1ccc(C(=O)Oc2ccc(F)cc2C(=O)/C=C/c2ccc(OC)c(OC)c2)cc1,26,-15,19,4,12,3,nt,nt,nt,
CCOC(=O)[C@]12CCC=C1N(Cc1ccccc1)C(=O)[C@H](CC(=O)NCC13CC4CC(CC(C4)C1)C3)C2,17,nt,nt,8,nt,1,nt,nt,nt,
CC(=C/c1ccccc1)/C=N/n1c(-c2ccncc2)n[nH]c1=S,78*,-4,-1,16,76*,52*,78*,nt,nt,Mdm2-MdmX confirm=89*
O=C1Cc2ccccc2C(=O)N1Nc1ccccc1,-2,5,-6,5,-9,8,nt,nt,nt,
Cc1ccc(S(=O)(=O)N[C@H](C(=O)OCC(=O)NC(=O)Nc2ccc3c(c2)OCCO3)C(C)C)cc1,19,4,-22,-7,1,10,nt,nt,nt,
Cn1c(N)c(C(=O)COC(=O)c2ccccc2C(=O)c2ccc(Cl)c([N+](=O)[O-])c2)c(=O)n(C)c1=O,88*,-19,96*,71*,65*,65*,34,32,93*,
